POLH inh: blocks human DNA polymerase eta activity; Q9Y253; recombinant Pol eta, fluorescent DNA replication assay; Potency, µM (top dose mostly 114 µM), actives largely listed as inhibitors; 1.2% of 390,000 active; AID 588591
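Pol eta at 10 nM preincubated with compounds 15 min at room temperature; reaction started with fluorescent substrate (50 nM final) and read kinetically at 0 and 10 min.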
Pol beta inh: inhibitors of human DNA polymerase beta. 1.3% of 340,000 active. Potency, µM (highest dose often 114 µM), usual class: inhibitors. Pol beta primer extension/strand displacement, fluorescence kinetic
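Reaction started by 50 nM substrate onto compound-treated Pol beta (10 nM, 15 min preincubation, room temperature); plates read at 0 min and 10 min. Normalized concentration-effect data fitted by four-parameter Hill equation.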
Pol kappa inh: DNA polymerase kappa (human) inhibition | AID 588579 | 0.53% of 400,000 active | Potency, µM (top dose mostly 107 µM), hits mostly inhibitors | Q9UBT6 | purified Pol kappa, fluorescent DNA synthesis assay, 10 min
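Inhibition of 10 nM Pol kappa is measured by a fluorescent read-out at 0 and 10 min following addition of 50 nM substrate (final), with a 15-min room-temperature compound preincubation.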
WRN inhibitor: blocks human WRN helicase; WRN helicase unwinding, fluorescent forked duplex, kinetic; Potency, µM (series often up to 114 µM), actives largely listed as inhibitors; 0.46% of 360,000 active; AID 651768; further: nearly all actives have a fitted effect of over 55% in size
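Primary qHTS, 1536-well format. 20 nM WRN + compound, 15 min RT; start with 100 nM forked fluorophore/quencher duplex, 2 mM ATP (final); kinetic read ex 525/em 598 nm.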
POLI inh: inhibitors of human DNA polymerase iota. Pol iota fluorescent replication assay, 10 min. Potency, µM (series often up to 115 µM), actives largely listed as inhibitors. 1% of 390,000 active. AID 588590
Target sequence (Q9UNA4 whole entry, looked up): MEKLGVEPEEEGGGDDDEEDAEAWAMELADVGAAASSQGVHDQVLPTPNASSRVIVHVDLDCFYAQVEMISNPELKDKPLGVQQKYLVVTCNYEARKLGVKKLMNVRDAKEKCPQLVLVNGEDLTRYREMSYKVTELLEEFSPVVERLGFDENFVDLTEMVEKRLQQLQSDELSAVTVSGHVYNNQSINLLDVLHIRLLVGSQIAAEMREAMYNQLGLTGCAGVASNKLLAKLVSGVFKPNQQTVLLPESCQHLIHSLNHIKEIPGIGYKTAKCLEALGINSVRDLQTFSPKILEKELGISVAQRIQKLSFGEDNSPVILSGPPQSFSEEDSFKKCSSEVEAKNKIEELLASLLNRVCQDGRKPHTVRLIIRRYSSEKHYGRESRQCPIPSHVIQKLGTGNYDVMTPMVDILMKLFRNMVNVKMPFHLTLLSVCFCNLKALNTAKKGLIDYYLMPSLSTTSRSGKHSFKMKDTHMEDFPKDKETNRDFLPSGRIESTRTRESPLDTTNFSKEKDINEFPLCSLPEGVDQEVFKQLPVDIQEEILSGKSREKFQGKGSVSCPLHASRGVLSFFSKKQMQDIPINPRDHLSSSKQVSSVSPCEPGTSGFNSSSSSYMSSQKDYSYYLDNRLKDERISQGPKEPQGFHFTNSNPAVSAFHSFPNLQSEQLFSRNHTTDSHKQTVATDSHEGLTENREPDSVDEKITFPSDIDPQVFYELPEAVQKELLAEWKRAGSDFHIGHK
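Pol iota at 10 nM preincubated 15 min with compounds at room temperature; reaction started with fluorescent substrate, 50 nM final. Fluorescence read kinetically at 0 and 10 min; buffer-only wells as negative control.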
FEN1 inh: blocks human flap endonuclease 1. 0.35% of 390,000 active. Recombinant FEN1 flap cleavage, fluorescence, 15 min. Potency, µM (doses to about 114 µM), usual class: inhibitors. P39748; further: nearly all actives have a fitted effect of over 65% in size
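Read-out was taken twice, immediately and after 15 min, following addition of 50 nM substrate to 10 nM FEN1 that had sat with test compound for 15 min at room temperature. Curves came from a four-parameter Hill model.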
Numbers stand for hits; i = inactive; ? = inconclusive; nt = not tested or not shown; [ ] = dose if it differs, or a comment. Rows were chosen to be rich in hits. Some 2.4% of all compounds tested hit in one or more screens of this group. The call rests on the fitted dose curve; in most records, active means well fitted curve in the direction sought with a large enough effect; inconclusive means small, poorly fitted or top-dose-only effect, or another doubt; inactive means no such curve, though single readings can be large; an effect the other way counts as inactive or inconclusive.

SMILES	POLH inh	Pol beta inh	Pol kappa inh	WRN inhibitor	POLI inh	FEN1 inh
CCS(=O)(=O)Nc1cc2c3c(c1)CCN3C(=O)CC2	i	i	79.4µM	i[11.6 µM]	25.1µM	i
CCN(CC)CCN1C(=O)C(=O)/C(=C(/O)c2c(C)[nH]c(C(=O)OC)c2C)C1c1cccnc1 (centres undefined)	i	i	i	i	i	i
O=C(CSc1ccc(-c2cccnc2)nn1)N1CCCc2ccccc21	nt	i	nt	nt	nt	nt
Fc1ccccc1N1CCN(C(c2ccncc2)c2nnnn2C2CCCC2)CC1 (centres undefined)	i	i	i	i	79µM	i
O=C(Cc1cccs1)Nc1ccc(Cl)c(S(=O)(=O)N2CCOCC2)c1	i	nt	i	i	i	i
COc1ccc(CCNC(=O)CSc2ccsc2[N+](=O)[O-])cc1OC	i	?	i	i	i	i
Cc1ccc(NC(=O)Cn2ncc(Cl)c(Cl)c2=O)cc1S(=O)(=O)N1CCCCC1	i	nt	?	i	50.1µM	i
CCOc1ccc(C2NC(=O)NC(c3ccccc3)=C2C(C)=O)cc1OC (centres undefined)	i	i	i	i	i	i
Cc1cccc(C)c1NC(=O)CS(=O)CC(=O)Nc1ccc(F)cc1F (centres undefined)	i	i	i	i	i	i
COc1cccc(/C=C2\Oc3cc(OCC(=O)N4CCC[C@H]4C(=O)O)ccc3C2=O)c1	44.7µM	i	i	i[11.6 µM]	i	?
O=C1C(=O)C(c2cc(O)c(O)c(O)c2)Oc2cc(O)cc(O)c21 (centres undefined)	nt	nt	1.3µM	nt	1.4µM	1.4µM
CCCc1nn2c(=O)cc(COc3ccc(/C=C(\C#N)C(=O)Nc4ccccc4)cc3)nc2s1	i	?	i	nt	i	i
CC[N+](C)(C)c1ccc(/C=C/c2ccnc3ccccc23)cc1	nt	nt	?	nt	79µM	40µM
O=C(Nc1cccc(-c2cscn2)c1)C1CCN(Cc2ccc(CO)o2)CC1	i	i	?	i[11.6 µM]	50.1µM	i
CCOC(=O)N1CCN(c2cc(NCCC(=O)O)c3c4c(onc24)-c2ccccc2C3=O)CC1	3.16µM	25.1µM	17.8µM	i	?	?
Cc1cc(C)n(C(CC(=O)N2CCc3ccccc3C2)C(=O)O)n1 (centres undefined)	i	?	?	i	79.4µM	i
Cc1ccc(O)c(CP(=O)(c2ccccc2)c2ccccc2)c1	i	i	i	i	i	i
Cc1cc(/C=C2\C(=N)N3N=C(S(C)(=O)=O)SC3=NC2=O)c(C)n1Cc1ccccc1	35µM	?	i	?	?	i
O=C(Cc1ccc(S(=O)(=O)N2CCOCC2)s1)N1CCN(S(=O)(=O)c2ccccc2F)CC1	i	nt	i	i	i	i
COC(=O)c1ccccc1NC(=O)/C=C/c1ccco1	18µM	i	i	i	?	i
CC(Sc1nnc(C2CC2)n1C1CC1)C(=O)Nc1cccc(S(=O)(=O)N(C)C)c1 (centres undefined)	i	nt	i	i	i	i
O=c1c(O)c(-c2ccc(O)cc2)oc2cc(O)cc(O)c12	25µM	nt	i	i	79µM	?
CCC(C)NC(=O)Cn1c(=O)n(Cc2ccc(C(=O)NCc3ccccc3OC)cc2)c(=O)c2ccccc21 (centres undefined)	i	?	i	nt	i	i
COc1cc(C(c2c(C)[nH][nH]c2=O)c2c(C)[nH][nH]c2=O)ccc1OS(=O)(=O)c1ccccc1	i	i	i	i	10µM	i
CC(C)N(C(=O)C1CC(=O)OC12CCCCC2)C(C)C (centres undefined)	i	i	i	i	i	i
SMILES	POLH inh	Pol beta inh	Pol kappa inh	WRN inhibitor	POLI inh	FEN1 inh
S=C(NCc1ccccc1)N1CCc2ccccc2C1	i	i	i	i	i	i
C/C(=N\NC(=O)c1cccc(N/N=C(\C)c2ccco2)c1)c1ccco1	22.4µM	i	89.1µM	i[11.6 µM]	44.7µM	i
CCOC(=O)C1=C(C)NC(=O)NC1c1ccc(C)o1 (centres undefined)	?	i	?	i	56µM	i
O=C(N/N=C/c1ccc(OC(=O)c2cccs2)cc1)c1cccc(F)c1	i	8.9µM	i	i	i	i
COc1ccc(OC)c(/C=C2\NC(=O)NC2=O)c1	i	?	i	i	i	i
COc1ccc(C(=O)Nc2cccc(NC(C)=O)c2)cc1OC	?	8.91µM	?	i	?	i
C=CCn1c(SCC(=O)Nc2cc(C)on2)nnc1-c1ccccc1OC	i	nt	i	i	i	i
Cc1ccccc1C(=O)N1CCc2cc(-c3nc(NC(=O)Cc4ccc5c(c4)OCO5)sc3C)ccc21	i	0.25µM	i	i	i	i
O=C(Nc1nnc(SCCC2OCCO2)s1)C1CC(=O)N(c2ccc(F)cc2)C1 (centres undefined)	20µM	44.7µM	i	?	?	i
O=C(CNC(=O)c1cccc(F)c1)N/N=C/c1cc(Br)ccc1OC(=O)/C=C/c1ccco1	i	35µM	i	i	?	i
CN(C)CCN1C(=O)c2cccc3cc([N+](=O)[O-])cc(c23)C1=O	?	nt	?	i	79µM	20µM
O=C(COC(=O)c1ccc(Cl)c(S(=O)(=O)N2CCOCC2)c1)NCc1ccco1	i	nt	i	i	i	i
CC(=O)c1ccc(-n2c(CCC(=O)O)ccc2-c2cccs2)cc1	?	?	i	i	?	i
CCOC(=O)c1oc2ccccc2c1NC(=O)Cc1cccs1	i	i	i	i	i	i
Cc1cc(C)n(CCc2nc(-c3ccc(C)o3)cs2)n1	15.8µM	50.1µM	i	i[11.6 µM]	?	i
Cc1cc(-c2ccc(S(=O)(=O)Nc3cccc(C(F)(F)F)c3)s2)on1	i	i	i	nt	i	i
O=C1C2=C(C(=O)c3ccccc31)C1O[C@](c3ccsc3)(Cc3c1ccc1ccccc31)O2	nt	3.2µM	nt	nt	nt	nt
O=C(Cc1cccs1)Nc1ccc(Cl)cc1	i	i	i	i	?	i
O=c1c2cn[nH]c2nc(SCc2ccc3c(c2)OCCO3)n1-c1ccccc1	i	i	i	i	i	i
Cc1ccc(Cn2c(/C=C/c3ccco3)nc3ccccc32)cc1	i	?	i	i	i	i
O=C(CSc1nc2ccsc2c(=O)n1Cc1ccccc1)NCc1ccco1	i	i	i	i	i	i
COc1ccc(CCn2c(C)ccc2C)cc1OC	nt	i	nt	nt	nt	nt
O=C(Cc1ccccc1)Nc1cccc(N2C(=O)C=CC2=O)c1	i	i	i	45µM	i	i
Cc1nc2c(oc3ccccc32)c(=O)o1	i	i	i	i	i	i
COC(=O)c1ccc(OC)c(CN2CCCN(Cc3ccc(F)cc3)S2(=O)=O)c1	i	i	i	i	i	i
O=S(=O)(Cc1ccccc1)N1CCN(c2ncccn2)CC1	i	i	i	i	i	i
Cn1c(N=Nc2ccc(N3CCOCC3)cc2)[n+](C)c2ccccc21	i	i	i	45µM	i	56µM
COc1cc(NC(=O)COC(=O)CCc2nc3ccccc3c(=O)[nH]2)cc(OC)c1	i	nt	i	i	i	i
N#Cc1c(NC(=O)c2ccc(Cn3cc(Br)cn3)o2)sc2c1CCCCC2	?	i	i	i	?	i

Source: PubChem BioAssay
